# Where a chain is given by its changes, count along the chain named.
# Key:
# Assay in all cases: protein-binding microarray (PBM); PBM: ~300 nM protein, 6 mM HEPES pH 7.8, 80 mM KCl, 0.5 mM EDTA, 0.5 mM EGTA, 6% glycerol, 35 ng/ul poly-dIdC, 1% milk, 1 h, room temperature; Ap Aiptasia and Nv Nematostella (sea anemones) / Co Capsaspora / Aq Amphimedon (sponge) / Dm Drosophila / Hu human; RHD is the Rel homology domain; high values mean tight binding
# Conditions in all cases: dsDNA, one strand shown
# GST-Ap-NF-kB RHD = target: T1, GST-Ap-NF-kB RHD (Exaiptasia pallida (Aiptasia), UniProt A0A913YAJ5 2-422)
# T1 sequence: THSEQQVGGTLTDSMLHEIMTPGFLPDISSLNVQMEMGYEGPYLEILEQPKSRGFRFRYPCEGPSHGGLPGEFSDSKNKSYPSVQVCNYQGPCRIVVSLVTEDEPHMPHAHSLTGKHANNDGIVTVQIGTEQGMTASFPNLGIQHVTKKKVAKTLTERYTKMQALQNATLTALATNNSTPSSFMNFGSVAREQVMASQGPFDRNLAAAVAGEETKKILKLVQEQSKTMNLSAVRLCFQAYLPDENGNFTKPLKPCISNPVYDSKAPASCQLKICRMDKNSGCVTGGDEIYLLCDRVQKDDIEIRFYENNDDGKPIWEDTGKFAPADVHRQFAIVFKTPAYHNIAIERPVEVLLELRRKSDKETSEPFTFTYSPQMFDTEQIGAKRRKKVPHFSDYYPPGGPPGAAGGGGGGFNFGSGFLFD
# [1] = target: T2, GST-Nv-NF-kB (Cys allele) (Nematostella vectensis, UniProt E5G601 2-411)
# T2 sequence: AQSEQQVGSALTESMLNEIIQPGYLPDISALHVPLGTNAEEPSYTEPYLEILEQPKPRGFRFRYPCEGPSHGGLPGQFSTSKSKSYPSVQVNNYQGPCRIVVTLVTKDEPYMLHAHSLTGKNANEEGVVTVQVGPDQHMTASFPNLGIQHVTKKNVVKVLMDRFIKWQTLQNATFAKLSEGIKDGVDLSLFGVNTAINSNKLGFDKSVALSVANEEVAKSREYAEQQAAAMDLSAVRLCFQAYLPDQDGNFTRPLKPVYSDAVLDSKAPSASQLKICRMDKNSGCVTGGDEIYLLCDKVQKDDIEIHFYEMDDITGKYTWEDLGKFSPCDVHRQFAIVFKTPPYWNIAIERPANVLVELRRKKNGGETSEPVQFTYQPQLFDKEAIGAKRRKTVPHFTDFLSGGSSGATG
# [2] = target: T3, GST-Nv-NF-kB (Ser allele) (Nematostella vectensis, UniProt A7UNT2 2-411)
# T3 sequence: T2 sequence with Q21R, C66S, S207N, E215Q, V217A, E225K, A268E, D399E
# GST-Co-NF-kB = target: T4, GST-Co-NF-kB (Capsaspora owczarzaki, UniProt F1ARL5 200-546)
# T4 sequence: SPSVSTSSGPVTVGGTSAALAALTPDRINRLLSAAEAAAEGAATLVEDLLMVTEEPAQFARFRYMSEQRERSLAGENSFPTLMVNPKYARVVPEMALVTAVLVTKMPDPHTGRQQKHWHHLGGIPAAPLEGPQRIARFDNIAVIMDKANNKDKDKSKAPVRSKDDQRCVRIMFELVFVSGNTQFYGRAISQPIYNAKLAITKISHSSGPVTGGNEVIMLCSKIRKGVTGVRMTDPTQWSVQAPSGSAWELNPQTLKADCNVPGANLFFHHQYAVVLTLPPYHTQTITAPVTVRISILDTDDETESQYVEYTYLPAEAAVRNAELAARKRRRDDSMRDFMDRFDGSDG
# GST-Dm-Relish = target: T5, GST-Dm-Relish (Drosophila melanogaster, UniProt Q94527 99-473)
# T5 sequence: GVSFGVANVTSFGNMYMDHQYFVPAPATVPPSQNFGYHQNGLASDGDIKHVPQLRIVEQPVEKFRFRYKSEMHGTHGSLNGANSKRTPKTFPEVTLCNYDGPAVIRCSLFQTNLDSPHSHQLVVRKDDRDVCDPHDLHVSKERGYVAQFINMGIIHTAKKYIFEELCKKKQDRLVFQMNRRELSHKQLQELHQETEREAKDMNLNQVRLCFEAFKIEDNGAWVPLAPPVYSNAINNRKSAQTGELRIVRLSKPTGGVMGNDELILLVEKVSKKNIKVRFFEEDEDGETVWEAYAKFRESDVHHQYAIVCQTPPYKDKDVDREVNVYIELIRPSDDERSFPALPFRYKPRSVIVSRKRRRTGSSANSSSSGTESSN
# GST-Aq-NF-kB = target: T6, GST-Aq-NF-kB (Amphimedon queenslandica, UniProt A9Y5G7 2-389)
# T6 sequence: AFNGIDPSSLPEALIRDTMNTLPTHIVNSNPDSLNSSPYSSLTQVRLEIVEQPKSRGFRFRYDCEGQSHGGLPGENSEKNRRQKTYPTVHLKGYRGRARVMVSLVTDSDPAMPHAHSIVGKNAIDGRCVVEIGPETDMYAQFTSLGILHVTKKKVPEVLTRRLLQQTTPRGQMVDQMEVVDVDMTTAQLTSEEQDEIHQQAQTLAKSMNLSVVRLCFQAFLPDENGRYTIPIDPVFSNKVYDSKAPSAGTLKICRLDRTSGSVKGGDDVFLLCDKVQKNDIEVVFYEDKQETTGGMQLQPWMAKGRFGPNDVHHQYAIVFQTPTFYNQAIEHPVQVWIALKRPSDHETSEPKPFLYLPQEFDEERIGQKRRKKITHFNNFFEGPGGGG
# GST-Hu-p50 = GST-Hu-p50 (Homo sapiens, UniProt P19838 7-356)
# GST-Hu-p50, sequence (P19838 7-356): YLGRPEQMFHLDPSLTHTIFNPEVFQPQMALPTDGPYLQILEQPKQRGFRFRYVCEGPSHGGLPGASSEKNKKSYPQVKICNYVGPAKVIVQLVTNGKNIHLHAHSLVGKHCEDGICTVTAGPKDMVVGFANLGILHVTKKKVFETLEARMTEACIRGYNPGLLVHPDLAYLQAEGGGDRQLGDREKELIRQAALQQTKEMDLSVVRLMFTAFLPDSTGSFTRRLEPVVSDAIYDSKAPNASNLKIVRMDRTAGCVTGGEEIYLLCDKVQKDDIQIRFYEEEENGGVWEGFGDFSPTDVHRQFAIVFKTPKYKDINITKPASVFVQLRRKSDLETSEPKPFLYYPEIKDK
Sequence,binding signal (GST-Ap-NF-kB RHD),binding signal [1],binding signal [2],binding signal (GST-Co-NF-kB),binding signal (GST-Dm-Relish),binding signal (GST-Aq-NF-kB),binding signal (GST-Hu-p50)
CCGATTAACATCATTAGGGGAAGTGATGTTAATCGGGTCTTGATTCGCTTGACGCTGCTG,4.61 z-score,5.4 z-score,7.61 z-score,3.41 z-score,2.36 z-score,4.57 z-score,5.39 z-score
CCGATTAACATCACGTACTTCCCTGATGTTAATCGGGTCTTGATTCGCTTGACGCTGCTG,1.66 z-score,1.92 z-score,1.78 z-score,1.1 z-score,7.92 z-score,3.04 z-score,1.38 z-score
CCGATTAACATCAAAAAATACCCTGATGTTAATCGGGTCTTGATTCGCTTGACGCTGCTG,6.17 z-score,9.78 z-score,8.7 z-score,3.1 z-score,8.93 z-score,8.03 z-score,6.73 z-score
CCGATTAACATCAATTTCCCCCGTGATGTTAATCGGGTCTTGATTCGCTTGACGCTGCTG,7.85 z-score,6.59 z-score,8.85 z-score,12.3 z-score,5.65 z-score,6.15 z-score,6.52 z-score
CCGATTAACATCACATGGGAATCTGATGTTAATCGGGTCTTGATTCGCTTGACGCTGCTG,1 z-score,2.19 z-score,2.46 z-score,1.08 z-score,1.82 z-score,1.14 z-score,1.59 z-score
CCGATTAACATCAGGGAAATCAATGATGTTAATCGGGTCTTGATTCGCTTGACGCTGCTG,2.16 z-score,3.6 z-score,4.65 z-score,3.49 z-score,1.09 z-score,2.67 z-score,2.57 z-score
CCGATTAACATCAAAAGAACCCCTGATGTTAATCGGGTCTTGATTCGCTTGACGCTGCTG,4.18 z-score,3.46 z-score,3.14 z-score,2.76 z-score,5.45 z-score,4.8 z-score,4.47 z-score
CCGATTAACATCACAAAAAACCCTGATGTTAATCGGGTCTTGATTCGCTTGACGCTGCTG,3.76 z-score,4.37 z-score,4.38 z-score,1.78 z-score,5.51 z-score,5.58 z-score,4.61 z-score
CCGATTAACATCAATGCCCCCCCTGATGTTAATCGGGTCTTGATTCGCTTGACGCTGCTG,5.2 z-score,2.82 z-score,3.53 z-score,5.03 z-score,4.02 z-score,4.04 z-score,4.02 z-score
CCGATTAACATCAGGGATATCCCTGATGTTAATCGGGTCTTGATTCGCTTGACGCTGCTG,6.62 z-score,6.52 z-score,4.4 z-score,3.18 z-score,7.32 z-score,7.89 z-score,3.87 z-score
CCGATTAACATCACATTTTCCCCTGATGTTAATCGGGTCTTGATTCGCTTGACGCTGCTG,6.76 z-score,8.07 z-score,10.5 z-score,9.7 z-score,3.97 z-score,5.38 z-score,6.01 z-score
CCGATTAACATCAAGGGGGTTCCTGATGTTAATCGGGTCTTGATTCGCTTGACGCTGCTG,9.16 z-score,6.77 z-score,6.26 z-score,1.68 z-score,10.4 z-score,7.2 z-score,6.65 z-score
CCGATTAACATCAAGGGGGGTGCTGATGTTAATCGGGTCTTGATTCGCTTGACGCTGCTG,4.44 z-score,3.89 z-score,3.43 z-score,3.26 z-score,4.11 z-score,4.32 z-score,4.67 z-score
CCGATTAACATCAAGGGGATTTATGATGTTAATCGGGTCTTGATTCGCTTGACGCTGCTG,7.79 z-score,9.15 z-score,11.3 z-score,3.44 z-score,8.3 z-score,6.25 z-score,7.34 z-score
CCGATTAACATCAGAGAATCCCCTGATGTTAATCGGGTCTTGATTCGCTTGACGCTGCTG,9.54 z-score,9.8 z-score,10.9 z-score,3.37 z-score,8.56 z-score,7.28 z-score,6.99 z-score
CCGATTAACATCAGGGGGGACGATGATGTTAATCGGGTCTTGATTCGCTTGACGCTGCTG,5.01 z-score,4.55 z-score,4.5 z-score,5.85 z-score,3.77 z-score,4.63 z-score,3.85 z-score
CCGATTAACATCAAAAAGTCCCGTGATGTTAATCGGGTCTTGATTCGCTTGACGCTGCTG,7.34 z-score,9.76 z-score,8.57 z-score,2.47 z-score,9 z-score,8.05 z-score,6.44 z-score
CCGATTAACATCAATTCACCCCCTGATGTTAATCGGGTCTTGATTCGCTTGACGCTGCTG,4.01 z-score,3.65 z-score,4.82 z-score,6.74 z-score,3.16 z-score,4.11 z-score,4.31 z-score
CCGATTAACATCAGGGGTAAATATGATGTTAATCGGGTCTTGATTCGCTTGACGCTGCTG,2.7 z-score,3.39 z-score,3.87 z-score,7.48 z-score,1.66 z-score,3.06 z-score,3.84 z-score
CCGATTAACATCAAATACCCCCTTGATGTTAATCGGGTCTTGATTCGCTTGACGCTGCTG,8.01 z-score,6.1 z-score,6.79 z-score,4.41 z-score,6.19 z-score,6.04 z-score,5.85 z-score
CCGATTAACATCAGGGGGCACCCTGATGTTAATCGGGTCTTGATTCGCTTGACGCTGCTG,5.39 z-score,3.36 z-score,2.57 z-score,2.17 z-score,3.84 z-score,5.62 z-score,3.84 z-score
CCGATTAACATCAGGGGGAGGTATGATGTTAATCGGGTCTTGATTCGCTTGACGCTGCTG,4.66 z-score,4.16 z-score,5.35 z-score,6.26 z-score,2.41 z-score,3.87 z-score,4.35 z-score
CCGATTAACATCAGGGTTTCCCATGATGTTAATCGGGTCTTGATTCGCTTGACGCTGCTG,3.12 z-score,3.27 z-score,2.81 z-score,2.84 z-score,8.13 z-score,4.6 z-score,2.14 z-score
CCGATTAACATCAGGGACTCCCCTGATGTTAATCGGGTCTTGATTCGCTTGACGCTGCTG,11.3 z-score,9.16 z-score,7.65 z-score,4.68 z-score,10.3 z-score,9.57 z-score,6.03 z-score
